The list is not random: actives were taken first. Their share in the collection is about 19%.
TDP1 cell noCPT = qHTS for Inhibitors of human tyrosyl-DNA phosphodiesterase 1 (TDP1): qHTS in cells in absence of CPT; DT40 Tdp1-/- hTDP1 cells, no CPT, ATP luminescence, 48 h; Potency, µM (titrated, usually from 46.2 µM), actives largely listed as inhibitors; hit rate 15% among 420,000; AID 686978, 2013; note: nearly all actives have a fitted effect of over 55% in size
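A cellular qHTS used chicken DT40 cells lacking endogenous Tdp1 but carrying stably transfected human TDP1. Compounds were applied without camptothecin, and cell growth kinetics were judged by ATP-dependent luminescence after ≥48 hr.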
HT1080-NT tox = kills 2HG-producing HT-1080-NT fibrosarcoma cells. HT-1080-NT fibrosarcoma viability, CellTiter-Glo ATP luminescence, 48 h. Potency, µM (highest dose often 46.1 µM), most hits filed as cytotoxic. hit rate 1.6% among 360,000;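 note: NT is the 2HG producing partner of a matched IDH1 knockdown line; nearly all actives have a fitted effect of over 55% in size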
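HT-1080-NT fibrosarcoma cells (2HG-overproducing), 750 cells/well in RPMI with 5% FBS, dosed after 2 h and incubated 48 h at 37C. CellTiter-Glo luminescence normalized to DMSO and no-cell wells; concentration-response curves fitted and classed.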
HT1080 IDH1KD tx = HT-1080 IDH1 knockdown cell toxicity (counter line). HT-1080 IDH1 knockdown viability, ATP luminescence, 48 h. Potency, µM (top dose mostly 46.1 µM), actives largely listed as cytotoxic. hit rate 2% among 360,000. AID 686971
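After a 2 h attachment period, IDH1KD HT-1080 cells took pin-transferred compound for 48 h at 37 °C; ATP-based luminescence after 10 min room-temperature reagent incubation reported viability.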
DT40 TDP1 CPT = growth inhibition of DT40 Tdp1-/-;hTDP1 cells with camptothecin (screen for TDP1 inhibitors); AID 686979; Potency, µM (top dose mostly 46.2 µM), actives largely listed as inhibitors; chicken DT40 Tdp1-/-;hTDP1 cells + 20 nM CPT, ATP luminescence, 48 h; hit rate 12% among 420,000; note: nearly all actives have a fitted effect of over 55% in size
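Cell growth measured by CellTiter-Glo luminescence after a minimum 48 h, 37 C compound exposure with 20 nM CPT in Tdp1-knockout DT40 cells stably expressing hTDP1, seeded 400/well; qHTS titration format.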
ELG1 repair inh = blocks ELG1-dependent DNA repair in HEK293T cells. HEK293T ELG1-luciferase reporter, luminescence, 16 h; DNA damage induced by 5-fluorouridine. Potency, µM (titrated, usually from 46.1 µM), usual class: inhibitors. hit rate 2.3% among 330,000. AID 504467; note: nearly all actives have a fitted effect of over 55% in size
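DMSO vehicle served as the neutral condition. Each well held 2,000 cells given 5-fluorouridine plus compound; after 16 hr at 37 °C/5% CO2, ONE-Glo was added and luciferase measured 30 min later.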
IL-1B inflam inh = blocks inflammasome-driven IL-1 beta release; THP-1 LPS/ATP IL-1B secretion, AlphaLISA, 16 h; hits give low values; activity change, % at 57.5 µM; hit rate 4.7% among 360,000; AID 743279; in the data active = activity change below about -50%; inconclusive = mostly about -30% to -49%
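Secreted IL-1B measured by AlphaLISA bead assay after 16 h compound exposure of THP-1 cells; compounds (final up to 57.5 uM) added 1 h before LPS (250 ng/mL) and ATP (1.25 mM) stimulation; lower signal means less secretion.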
A number is an active result; - = inactive; ? = inconclusive; . = not tested or not shown; [ ] = another dose, or the depositor's remark. Unless noted, calls come from the whole dose curve; as a rule, active = well fitted curve in the direction sought with a large enough effect; inconclusive = small, poorly fitted or top-dose-only effect, or another doubt; inactive = no such curve, though single readings can be large; an effect the other way counts as inactive or inconclusive.

SMILES	TDP1 cell noCPT	HT1080-NT tox	HT1080 IDH1KD tx	DT40 TDP1 CPT	ELG1 repair inh	IL-1B inflam inh
O=C(CSc1nnc(-c2ccccc2Cl)o1)N1CCCc2ccccc21	16µM	.	.	?	.	.
CS(=O)(=O)N1N=C(c2cccs2)CC1c1ccco1 (stereo not given)	?	-	-	?	?	-
O=C(CSc1oc(-c2cccs2)nc1S(=O)(=O)c1ccc(F)cc1)NCC1CCCO1 (stereo not given)	?	-	-	?	-	-
CC1=C(C(=O)OCCOC(C)C)C(c2cc3c(cc2Br)OCO3)CC(=O)N1 (stereo not given)	?	-	-	16µM	-	-
COc1cc(C2C(C(=O)OC(C)C)=C(C)N=C3SCCC(=O)N32)ccc1OCc1ccccc1 (stereo not given)	29µM	.	.	13µM	.	.
COc1ccc2c(c1)O[C@@H](c1cccc(C(F)(F)F)c1)[C@H](OC(=O)Nc1ccc(OC(F)F)cc1)C2=O	21µM	-	-	?	?	-
CC(=O)Nc1ccc(S(=O)(=O)Nc2nnc(Cc3ccc(Cl)cc3)s2)cc1	-	-	-	-	-	-
COc1ccc(Nc2ncnc3onc(C)c23)c(OC)c1	-	.	.	-	.	.
NC(=O)c1ccccc1OCC(=O)N1CCc2ccccc2C1	13µM	-	-	?	-	-
Cc1ccc(S(=O)(=O)N2C[C@H]3n4c(=O)ccc(=O)n4C[C@H](OC(=O)Nc4cccs4)[C@@]3(O)C2)cc1	?	?	-	?	.	-79.4
c1cc(Nc2cccc3nccnc23)c2nccnc2c1	-	-	-	-	-	-54.1
CC1CNC(=S)N(c2ccc(F)cc2)C1=O (stereo not given)	-	-	-	-	.	-
COc1cccc(/C=N/NC(=O)CNC(=O)COc2cccc(C)c2)c1O	18µM	?	23µM	7.3µM	?	-
CCc1nc(N2CCCCC2C(=O)O)c2oc3ccccc3c2n1 (stereo not given)	-	-	-	-	-	-
CCOC(=O)Cc1csc(NC(=O)c2ccc(NC(C)=O)cc2)n1	-	-	-	-	-	-
CCC/C(C#Cc1ccsc1)=C1/c2ccccc2C(=O)N1c1ccccc1	?	-	?	?	?	-89
O=C(CSc1nnc(Cc2ccccc2)o1)N1CCCc2ccccc21	-	-	-[9.24 µM]	?	-	-
CCN(C(=O)COC(=O)c1ccc([N+](=O)[O-])o1)c1cccc2ccccc12	-	-	-	-	-	-
O=C(COc1ccccc1)NNc1c2ccccc2nc2ccccc12	13µM	-	?	?	21µM	-
Cc1cc(C)cc(N=c2c([N+](=O)[O-])nn(-c3ccc(Cl)cc3)n2O)c1	14.6µM	-	-	9.2µM	?	-
COc1cc2nc(N3CCCN(C)CC3)nc(N3CCN(C)CC3)c2cc1OC	16µM	-	-	14µM	.	.
CCOC(=O)N1CCN(C(=O)CSc2nc3c(cnn3-c3ccc(Cl)cc3)c(=O)[nH]2)CC1	25.9µM	-	-	20.6µM	?	-
COc1ccc(NC(=O)CSc2nc(-c3cccs3)cc(C(F)(F)F)n2)c(OC)c1	21µM	.	.	16µM	.	.
O=C(NCc1ccc(Cl)nc1)c1ccc2nc([C@@H]3O[C@H](CO)[C@H](O)[C@H](O)[C@H]3O)[nH]c2c1	-	-	-	-	.	-
CCn1c2ccc(F)cc2c2nnc(NN)nc21	16µM	-	-	?	-	-
SMILES	TDP1 cell noCPT	HT1080-NT tox	HT1080 IDH1KD tx	DT40 TDP1 CPT	ELG1 repair inh	IL-1B inflam inh
CCc1nn(CC(=O)NC(C)CC)c(=O)c2cc3c(OC)cccc3n12 (stereo not given)	-	.	.	-	.	.
COCCNC(=O)Cn1nc(-c2ccccc2C)ccc1=O	-	-	-	-	-	?
COc1cc(C=C(C#N)C(=O)c2ccccc2)cc(OC)c1OC	-	-	-	-	.	-
CCOC(=O)C1=C(c2ccccc2)c2ccccc2N(S(=O)(=O)C(F)(F)F)C1C(=O)OCC (stereo not given)	?	-	-	?	16µM	-
COC(=O)N(C)C[C@@H]1OCc2cnnn2CCCC(=O)N([C@H](C)CO)C[C@H]1C	-	-	-	-	.	-
c1ccc(Nc2nc(-c3ccncc3)cs2)cc1	?	-	-	-	?	-
Cc1ccc(-c2cc3ncc(C#N)c(N)n3n2)cc1	-	-	-	-	?	-
S=C(NCCCN1CCOCC1)N1CCN(c2cccc(Cl)c2)CC1	18µM	?	?	?	-	?
Cc1ccccc1NC(=O)Cc1nc(COC(=O)c2ccc(S(C)(=O)=O)c([N+](=O)[O-])c2)cs1	3.66µM	?	16.4µM	2.91µM	?	-101.5
COc1ccc(-n2cc(C(=O)OCc3ccc(F)c(F)c3)c3ccccc3c2=O)cc1	-	.	.	-	.	.
Cc1cc(C)cc(NC(=O)C(=O)NCC(c2cccnc2)N2CCOCC2)c1 (stereo not given)	-	.	.	-	.	.
N#Cc1nc(COc2ccc(-c3ccccc3)cc2)oc1N1CCC(C(N)=O)CC1	18µM	.	.	13µM	.	.
O=C(NCCCN1CCOCC1)c1c(-c2ccccc2)oc2c1C(OCCCCCO)CCC2 (stereo not given)	-	-	-	-	.	-
Cc1ccc(NC(C(=O)c2ccccc2)c2ccccc2)cc1 (stereo not given)	13µM	23µM	?	?	.	-73
C[C@H](CC[C@@H]1OC1(C)C)C1CC[C@H]2[C@@H]3CC=C4C[C@@H](O)CC[C@]4(C)[C@H]3CC[C@]12C (stereo not given in full)	-	.	.	?	.	.
CCCN(C(=O)c1cc2c(s1)CCC2)c1c(N)n(Cc2ccccc2)c(=O)[nH]c1=O	-	-	-	-	-	-
COc1ccc(Nc2nc(N3CCOCC3)nc(N3CCOCC3)n2)cc1Cl	21µM	-	-	?	5.6µM	-58
O=C(CCN1C(=O)/C(=C/c2ccc(F)cc2)SC1=S)NC1C=CS(=O)(=O)C1 (stereo not given)	13µM	-	-	13µM	-	?
O=C(N/N=C\c1ccccn1)c1cccc(C(=O)N/N=C\c2ccccn2)n1	?	-	-	-	.	-
Brc1ccc(Nc2nc(-c3cccnc3)cs2)cc1	-	-	-	-	?	-
CCCNC(=O)C[C@@H]1C[C@H]2c3cc(NC(=O)c4ccc5c(c4)OCO5)ccc3O[C@H]2[C@@H](CO)O1	15µM	-	-	23µM	.	-
COc1ccc(-c2csc(C(C)(O)c3cccnc3)n2)cn1 (stereo not given)	-	-	-	?	.	-
Cc1csc(=O)n1CC(=O)OCC(=O)Nc1ccc(F)c(F)c1F	-	-	-	?	.	-
COCCn1c(=NC(=O)c2ccc3c(c2)OCO3)c(C#N)cc2c(=O)n3cccc(C)c3nc21	.	.	.	.	-	.
CN(CC(=O)Nc1ccc(Cl)c(S(=O)(=O)N2CCOCC2)c1)C(=O)c1cccs1	-	-	-	?	-	-
CCN(CC)C(=O)C1=C(C)N(Cc2ccc(C(C)(C)C)cc2)C(=O)C(CC(=O)NC(c2ccccc2)c2ccccc2)C1 (stereo not given)	12µM	?	?	13µM	.	?
Cc1cc(-n2ccnc(NCCc3ccc(S(N)(=O)=O)cc3)c2=O)ccc1Br	26µM	.	.	?	.	.

Bioassay records (PubChem BioAssay)
